In PMC12820563, “FoxP3 forms a head-to-head dimer in vivo and stabilizes its multimerization on adjacent microsatellites”:
In all, about 16,000 sequences were measured (“rpm ratio (pull-down/input)”: median about 0.5, highest 2% from about 5.5 on). Many of the other results were omitted from the sample, so the highest values are more common in it than they were.

Molecular target: T1, MBP-FoxP3dN (Mus musculus, UniProt Q99JB6 188-423)
T1 sequence: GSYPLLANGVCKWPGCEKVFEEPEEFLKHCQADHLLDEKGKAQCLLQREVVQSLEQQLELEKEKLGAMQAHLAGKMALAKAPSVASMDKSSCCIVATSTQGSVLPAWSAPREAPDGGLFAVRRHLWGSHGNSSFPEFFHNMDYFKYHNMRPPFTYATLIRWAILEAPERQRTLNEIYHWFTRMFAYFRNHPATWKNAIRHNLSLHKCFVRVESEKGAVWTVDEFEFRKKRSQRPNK
Assay: PD-seq (MBP pull-down with sequencing); 20 mM Tris-HCl pH 7.5, 100 mM NaCl, 1.5 mM MgCl2, 0.4 uM protein, 0.1 uM dsDNA library, 30 min, room temperature, amylose pull-down; high values mean tight binding
Settings: protein: recombinant; tags: His6-MBP; chain copies: 2; dsDNA, one strand shown
Summary of the method: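 Protein and DNA were mixed at 0.4 µM and 0.1 µM and held for 30 min at room temperature in Tris pH 7.5 buffer with NaCl and MgCl2; the protein was a His6-MBP-tagged, N-terminally truncated mouse FoxP3 or FoxP1 fragment from E. coli, and the DNA a Klenow-filled double-stranded degenerate library. Amylose resin captured the complexes, which were washed three times. Binding is read as reads-per-million enrichment of pull-down versus input after Illumina sequencing, with replicates pooled.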

Q: With “GATGATTGTTCTCCCAGCTGATGAATTGCGAGGGTCGAGTAAACAAATTTTCCTAATCTTTCTGTTCAAGCGCCATCTAC” as the sequence, how does the binding signal read?
A: 0.611 RPM ratio (pull-down/input)

Q: “GATGATTGTTCTCCCAGCTGATGAATTCTAAGTGTCGAGTAAACAAATTTTCCTAATCTTTCTGTTCAAGCGCCATCTAC” was tested. Which binding signal did it give?
A: 0.48 RPM ratio (pull-down/input)

Q: Which binding signal does the source give for “GATGATTGTTCTCCCAGCTGATGAATTACTGCATTCGAGTAAACAAATTTTCCTAATCTTTCTGTTCAAGCGCCATCTAC” here?
A: 6.01 RPM ratio (pull-down/input)

Q: “GATGATTGTTCTCCCAGCTGATGAATTCACGGTTTCGAGTAAACAAATTTTCCTAATCTTTCTGTTCAAGCGCCATCTAC” was tested. Which binding signal did it give?
A: 0.47 RPM ratio (pull-down/input)

Q: “GATGATTGTTCTCCCAGCTGATGAATTGTATGGGTCGAGTAAACAAATTTTCCTAATCTTTCTGTTCAAGCGCCATCTAC” was tested. Which binding signal did it give?
A: 1.19 RPM ratio (pull-down/input)

Q: With “GATGATTGTTCTCCCAGCTGATGAATTGTATTTATCGAGTAAACAAATTTTCCTAATCTTTCTGTTCAAGCGCCATCTAC” as the sequence, how does the binding signal read?
A: 6.83 RPM ratio (pull-down/input)

Q: How did the binding signal turn out when “GATGATTGTTCTCCCAGCTGATGAATTGGTTTGGTCGAGTAAACAAATTTTCCTAATCTTTCTGTTCAAGCGCCATCTAC” was run?
A: 3.6 RPM ratio (pull-down/input)

Q: Which binding signal does the source give for “GATGATTGTTCTCCCAGCTGATGAATTTACTGGCTCGAGTAAACAAATTTTCCTAATCTTTCTGTTCAAGCGCCATCTAC” here?
A: 0.472 RPM ratio (pull-down/input)

Q: Which binding signal does the source give for “GATGATTGTTCTCCCAGCTGATGAATTTCCGTGCTCGAGTAAACAAATTTTCCTAATCTTTCTGTTCAAGCGCCATCTAC” here?
A: 0.332 RPM ratio (pull-down/input)

Q: For “GATGATTGTTCTCCCAGCTGATGAATTTGTTCTTTCGAGTAAACAAATTTTCCTAATCTTTCTGTTCAAGCGCCATCTAC”, which binding signal is on record?
A: 2.28 RPM ratio (pull-down/input)

Q: How did the binding signal turn out when “GATGATTGTTCTCCCAGCTGATGAATTGATCATTTCGAGTAAACAAATTTTCCTAATCTTTCTGTTCAAGCGCCATCTAC” was run?
A: 0.757 RPM ratio (pull-down/input)

Q: With “GATGATTGTTCTCCCAGCTGATGAATTCTTTGCGTCGAGTAAACAAATTTTCCTAATCTTTCTGTTCAAGCGCCATCTAC” as the sequence, how does the binding signal read?
A: 0.489 RPM ratio (pull-down/input)

Q: For “GATGATTGTTCTCCCAGCTGATGAATTTGTTTACTCGAGTAAACAAATTTTCCTAATCTTTCTGTTCAAGCGCCATCTAC”, which binding signal is on record?
A: 6.49 RPM ratio (pull-down/input)

Q: How did the binding signal turn out when “GATGATTGTTCTCCCAGCTGATGAATTTCTATTGTCGAGTAAACAAATTTTCCTAATCTTTCTGTTCAAGCGCCATCTAC” was run?
A: 0.631 RPM ratio (pull-down/input)

Q: For “GATGATTGTTCTCCCAGCTGATGAATTTGCTTTTTCGAGTAAACAAATTTTCCTAATCTTTCTGTTCAAGCGCCATCTAC”, which binding signal is on record?
A: 5.38 RPM ratio (pull-down/input)

Q: How did the binding signal turn out when “GATGATTGTTCTCCCAGCTGATGAATTGAATATTTCGAGTAAACAAATTTTCCTAATCTTTCTGTTCAAGCGCCATCTAC” was run?
A: 0.671 RPM ratio (pull-down/input)

Q: Which binding signal does the source give for “GATGATTGTTCTCCCAGCTGATGAATTTTTTTTCTCGAGTAAACAAATTTTCCTAATCTTTCTGTTCAAGCGCCATCTAC” here?
A: 0.267 RPM ratio (pull-down/input)

Q: For “GATGATTGTTCTCCCAGCTGATGAATTTAGCCCGTCGAGTAAACAAATTTTCCTAATCTTTCTGTTCAAGCGCCATCTAC”, which binding signal is on record?
A: 1.59 RPM ratio (pull-down/input)

Q: Which binding signal does the source give for “GATGATTGTTCTCCCAGCTGATGAATTCCGCGCATCGAGTAAACAAATTTTCCTAATCTTTCTGTTCAAGCGCCATCTAC” here?
A: 1.39 RPM ratio (pull-down/input)

Q: With “GATGATTGTTCTCCCAGCTGATGAATTTGTTGACTCGAGTAAACAAATTTTCCTAATCTTTCTGTTCAAGCGCCATCTAC” as the sequence, how does the binding signal read?
A: 7.34 RPM ratio (pull-down/input)

Q: How did the binding signal turn out when “GATGATTGTTCTCCCAGCTGATGAATTTCCCTTCTCGAGTAAACAAATTTTCCTAATCTTTCTGTTCAAGCGCCATCTAC” was run?
A: 0.295 RPM ratio (pull-down/input)

Q: With “GATGATTGTTCTCCCAGCTGATGAATTGCTTTGGTCGAGTAAACAAATTTTCCTAATCTTTCTGTTCAAGCGCCATCTAC” as the sequence, how does the binding signal read?
A: 1.08 RPM ratio (pull-down/input)

Q: For “GATGATTGTTCTCCCAGCTGATGAATTTACAACATCGAGTAAACAAATTTTCCTAATCTTTCTGTTCAAGCGCCATCTAC”, which binding signal is on record?
A: 1.26 RPM ratio (pull-down/input)

Q: With “GATGATTGTTCTCCCAGCTGATGAATTTCCACGATCGAGTAAACAAATTTTCCTAATCTTTCTGTTCAAGCGCCATCTAC” as the sequence, how does the binding signal read?
A: 0.211 RPM ratio (pull-down/input)

Q: How did the binding signal turn out when “GATGATTGTTCTCCCAGCTGATGAATTCGTCGTATCGAGTAAACAAATTTTCCTAATCTTTCTGTTCAAGCGCCATCTAC” was run?
A: 1.17 RPM ratio (pull-down/input)

Q: With “GATGATTGTTCTCCCAGCTGATGAATTGTTTATCTCGAGTAAACAAATTTTCCTAATCTTTCTGTTCAAGCGCCATCTAC” as the sequence, how does the binding signal read?
A: 6.57 RPM ratio (pull-down/input)

Q: Which binding signal does the source give for “GATGATTGTTCTCCCAGCTGATGAATTGTCGCATTCGAGTAAACAAATTTTCCTAATCTTTCTGTTCAAGCGCCATCTAC” here?
A: 6.14 RPM ratio (pull-down/input)

Q: With “GATGATTGTTCTCCCAGCTGATGAATTACAAGCTTCGAGTAAACAAATTTTCCTAATCTTTCTGTTCAAGCGCCATCTAC” as the sequence, how does the binding signal read?
A: 0.518 RPM ratio (pull-down/input)

Q: Which binding signal does the source give for “GATGATTGTTCTCCCAGCTGATGAATTGTGTTATTCGAGTAAACAAATTTTCCTAATCTTTCTGTTCAAGCGCCATCTAC” here?
A: 7.88 RPM ratio (pull-down/input)

Q: Which binding signal does the source give for “GATGATTGTTCTCCCAGCTGATGAATTCATCTCATCGAGTAAACAAATTTTCCTAATCTTTCTGTTCAAGCGCCATCTAC” here?
A: 0.393 RPM ratio (pull-down/input)

Q: How did the binding signal turn out when “GATGATTGTTCTCCCAGCTGATGAATTGGATCCGTCGAGTAAACAAATTTTCCTAATCTTTCTGTTCAAGCGCCATCTAC” was run?
A: 0.219 RPM ratio (pull-down/input)

Q: For “GATGATTGTTCTCCCAGCTGATGAATTCGGCACATCGAGTAAACAAATTTTCCTAATCTTTCTGTTCAAGCGCCATCTAC”, which binding signal is on record?
A: 0.778 RPM ratio (pull-down/input)

Q: Which binding signal does the source give for “GATGATTGTTCTCCCAGCTGATGAATTTGTTAGGTCGAGTAAACAAATTTTCCTAATCTTTCTGTTCAAGCGCCATCTAC” here?
A: 5.73 RPM ratio (pull-down/input)
